The text below walks through data of PubChem BioAssay (NCATS).

Inconclusive results are not listed. Entries that show only a call come without a potency. Calls of active or inactive are those of the source. The call rests on the fitted dose curve; in most records, active means well fitted inhibition curve with a large enough effect; inconclusive means small, poorly fitted or top-dose-only effect; inactive means flat fitted curve, though single readings scatter.
Potency means the concentration at half of the fitted maximal effect.

One assay concerns CP201. Description: qHTS profiling for inhibitors of Plasmodium falciparum proliferation (AID 504749). Further: nearly all actives have a fitted effect of over 60% in size. The note with it: P. falciparum in erythrocytes, SYBR Green DNA, 72 h; series mostly up to 28.7 µM. An outline of the steps: (§1)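 In a 72 h erythrocytic culture (37 C, humidified, 5% CO2) at 2.5% hematocrit and 0.3% starting parasitemia, compounds were tested; SYBR Green I in detergent lysis buffer stained parasite DNA overnight.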
As to `S=P(N1CC1)(N1CC1)N1CC1`, the Potency entry is “inactive”.
For `COc1ccc(-c2ccc3cc(C(=O)O)ccc3c2)cc1C12CC3CC(CC(C3)C1)C2`, the Potency entry is “inactive”.
`COC(=O)Nc1nc2ccc(C(=O)c3ccccc3)cc2[nH]1`: the Potency entry was “inactive”.
Consider `COc1ccc2cc3[n+](cc2c1OC)CCc1cc2c(cc1-3)OCO2`, for which the Potency was 1690 nM (active).
For `N=C(N)c1ccc(OCCCCCOc2ccc(C(=N)N)cc2)cc1`, the Potency is 1690 nM (active).
Still for that read-out and setting: next, `Oc1c(Cl)cc(Cl)c2cccnc12`: “inactive”; `COC(=O)Nc1nc2ccc(Sc3ccccc3)cc2[nH]1`: “inactive”.
The same measure, in the same setting: in the case of `CC(C)Cn1cnc2c(N)nc3ccccc3c21` it was “inactive”; in that of `CCCc1nc(C)c2c(=O)[nH]c(-c3cc(S(=O)(=O)N4CCN(CC)CC4)ccc3OCC)nn12`, “inactive”; in that of `CC(C)(Sc1cc(C(C)(C)C)c(O)c(C(C)(C)C)c1)Sc1cc(C(C)(C)C)c(O)c(C(C)(C)C)c1`, “inactive”.
The same measure, in the same setting: next, `COc1cc(NCc2ccc3nc(N)nc(N)c3c2C)cc(OC)c1OC`: 4780 nM (active); `Cc1nnc(NS(=O)(=O)c2ccc(N)cc2)s1`: “inactive”; `Nc1nc(N)c2nc(CNc3ccc(C(=O)NC(CCC(=O)O)C(=O)O)cc3)cnc2n1` (stereo not given): “inactive”.
In the case of `CC(C)(C)C(=O)OCOP(=O)(COCCn1cnc2c(N)ncnc21)OCOC(=O)C(C)(C)C`, the Potency result was “inactive”.
For the molecule `CCOC(=O)[C@H](CCc1ccccc1)N[C@H]1CS[C@H](c2cccs2)CN(CC(=O)O)C1=O`, the Potency result was “inactive”.
For the molecule `CCc1c2c(nc3ccc(OC(=O)N4CCC(N5CCCCC5)CC4)cc13)-c1cc3c(c(=O)n1C2)COC(=O)[C@]3(O)CC`, the Potency result is “inactive”.
With `CC(C)NCC(O)c1ccc(NS(C)(=O)=O)cc1` (stereo not given), the Potency entry is “inactive”.
As for `CC(C)OC(=O)C(C(=O)OC(C)C)=C1SC=CS1`, the Potency entry is “inactive”.
Consider `CC[C@H](C)C(=O)O[C@H]1C[C@@H](C)C=C2C=C[C@H](C)[C@H](CC[C@@H]3C[C@@H](O)CC(=O)O3)[C@H]21`, for which the Potency result is “inactive”.
On the same count and under the same terms, in the case of `O=c1cc(O)c(Cl)c[nH]1` it was “inactive”; in that of `CC(=O)Oc1ccccc1C(=O)Nc1ncc([N+](=O)[O-])s1`, “inactive”.
As to `COc1ccc(C(=O)CC(=O)c2ccc(C(C)(C)C)cc2)cc1`, the Potency result was “inactive”.
In the case of `CNC1CCCN(c2c(F)cc3c(=O)c(C(=O)O)cn(C4CC4)c3c2OC)C1` (stereo not given), the Potency result is “inactive”.

Another assay concerns CP203. The description is as above. The note with it: P. falciparum in erythrocytes, SYBR Green DNA, 72 h; series mostly up to 28.7 µM. An outline of the steps: as §1
Take `COc1ccc2cc3[n+](cc2c1OC)CCc1cc2c(cc1-3)OCO2`: the Potency is 1070 nM (active).
Still for that read-out and setting: next, `N=C(N)c1ccc(OCCCCCOc2ccc(C(=N)N)cc2)cc1`: 953 nM (active); `CCc1cc(C(N)=S)ccn1`: “inactive”; `CC(C)Cn1cnc2c(N)nc3ccccc3c21`: “inactive”.
With `CCCc1nc(C)c2c(=O)[nH]c(-c3cc(S(=O)(=O)N4CCN(CC)CC4)ccc3OCC)nn12`, the Potency result is “inactive”.
For `CC(C)(Sc1cc(C(C)(C)C)c(O)c(C(C)(C)C)c1)Sc1cc(C(C)(C)C)c(O)c(C(C)(C)C)c1`, the Potency result was “inactive”.
With `Nc1nc(N)c2nc(CNc3ccc(C(=O)NC(CCC(=O)O)C(=O)O)cc3)cnc2n1` (stereo not given), the Potency result is “inactive”.
Still for that read-out and setting: in the case of `CCOC(=O)[C@H](CCc1ccccc1)N[C@H]1CS[C@H](c2cccs2)CN(CC(=O)O)C1=O` it was “inactive”; in that of `CC[C@H](C)C(=O)O[C@H]1C[C@@H](C)C=C2C=C[C@H](C)[C@H](CC[C@@H]3C[C@@H](O)CC(=O)O3)[C@H]21`, “inactive”; in that of `CC(=O)Oc1ccccc1C(=O)Nc1ncc([N+](=O)[O-])s1`, “inactive”.

In a further assay the test system is CP211. Described as above. The note with it: P. falciparum in erythrocytes, SYBR Green DNA, 72 h; series mostly up to 28.7 µM. An outline of the steps: as §1
For `S=P(N1CC1)(N1CC1)N1CC1`, the Potency entry was “inactive”.
In the case of `COc1ccc(-c2ccc3cc(C(=O)O)ccc3c2)cc1C12CC3CC(CC(C3)C1)C2`, the Potency result is “inactive”.
For the molecule `COC(=O)Nc1nc2ccc(C(=O)c3ccccc3)cc2[nH]1`, the Potency entry was “inactive”.
On to `COc1ccc2cc3[n+](cc2c1OC)CCc1cc2c(cc1-3)OCO2`, for which the Potency was 757 nM (active).
`CNNCc1ccc(C(=O)NC(C)C)cc1`: the Potency result was “inactive”.
Same read-out and setting: next, `N=C(N)c1ccc(OCCCCCOc2ccc(C(=N)N)cc2)cc1`: 849 nM (active); `CCc1cc(C(N)=S)ccn1`: “inactive”; `COc1cc2c(Nc3ccc(Br)cc3F)ncnc2cc1OCC1CCN(C)CC1`: “inactive”.
The same measure, in the same setting: in the case of `COC(=O)Nc1nc2ccc(Sc3ccccc3)cc2[nH]1` it was “inactive”; in that of `CC(C)Cn1cnc2c(N)nc3ccccc3c21`, “inactive”.
Still for that read-out and setting: next, `CCCc1nc(C)c2c(=O)[nH]c(-c3cc(S(=O)(=O)N4CCN(CC)CC4)ccc3OCC)nn12`: “inactive”; `CC(C)(Sc1cc(C(C)(C)C)c(O)c(C(C)(C)C)c1)Sc1cc(C(C)(C)C)c(O)c(C(C)(C)C)c1`: “inactive”.
For the molecule `CCCCOc1ccc(CC(=O)NO)cc1`, the Potency was 2560 nM (active).
Still for that read-out and setting: next, `Cc1nnc(NS(=O)(=O)c2ccc(N)cc2)s1`: “inactive”; `Nc1nc(N)c2nc(CNc3ccc(C(=O)NC(CCC(=O)O)C(=O)O)cc3)cnc2n1` (stereo not given): “inactive”; `CC(C)(C)C(=O)OCOP(=O)(COCCn1cnc2c(N)ncnc21)OCOC(=O)C(C)(C)C`: “inactive”.
The same measure, in the same setting: in the case of `CCOC(=O)[C@H](CCc1ccccc1)N[C@H]1CS[C@H](c2cccs2)CN(CC(=O)O)C1=O` it was “inactive”.
On to `CNC(=O)c1cc(Oc2ccc(NC(=O)Nc3ccc(Cl)c(C(F)(F)F)c3)cc2)ccn1`, for which the Potency is 12000 nM (active).
As for `CCCCCCNC(=O)n1cc(F)c(=O)[nH]c1=O`, the Potency was 16900 nM (active).
With `CCc1c2c(nc3ccc(OC(=O)N4CCC(N5CCCCC5)CC4)cc13)-c1cc3c(c(=O)n1C2)COC(=O)[C@]3(O)CC`, the Potency entry was “inactive”.
Regarding `CC(C)NCC(O)c1ccc(NS(C)(=O)=O)cc1` (stereo not given), the Potency entry was “inactive”.
For `CC(C)OC(=O)C(C(=O)OC(C)C)=C1SC=CS1`, the Potency entry is “inactive”.
Turning to `CC[C@H](C)C(=O)O[C@H]1C[C@@H](C)C=C2C=C[C@H](C)[C@H](CC[C@@H]3C[C@@H](O)CC(=O)O3)[C@H]21`, the Potency entry is “inactive”.
The same measure, in the same setting: in the case of `O=c1cc(O)c(Cl)c[nH]1` it was “inactive”; in that of `CC(=O)Oc1ccccc1C(=O)Nc1ncc([N+](=O)[O-])s1`, “inactive”; in that of `COc1ccc(C(=O)CC(=O)c2ccc(C(C)(C)C)cc2)cc1`, “inactive”.
Take `CNC1CCCN(c2c(F)cc3c(=O)c(C(=O)O)cn(C4CC4)c3c2OC)C1` (stereo not given): the Potency result was “inactive”.
